Assay results taken from PubChem BioAssay (NCATS).
Results filed as inconclusive are left out. The source made the active and inactive calls. Calls come from the whole dose curve; as a rule, active = well fitted inhibition curve with a large enough effect; inconclusive = small, poorly fitted or top-dose-only effect; inactive = flat fitted curve, though single readings scatter.

Tests used:
Assay in all cases: qHTS profiling for inhibitors of Plasmodium falciparum proliferation (AID 504749); note: nearly all actives have a fitted effect of over 60% in size
Conditions in all cases: P. falciparum in erythrocytes, SYBR Green DNA, 72 h; series mostly up to 28.7 µM
AS120 = test system: AS120
Summary of the method: (§1)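 Readout was DNA-dye fluorescence from lysed cultures, ex 485/em 535 nm. Parasitized red cells had grown 72 h with compound; data scaled between 0.29 uM artemisinin and DMSO wells and corrected using vehicle-only plates.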

ATS189 = test system: ATS189
Summary of the method: as §1

ATS95 = test system: ATS95
Summary of the method: as §1

CP211 = test system: CP211
Summary of the method: as §1

CP215 = test system: CP215
Summary of the method: as §1

CP238 = test system: CP238
Summary of the method: as §1

CP247 = test system: CP247
Summary of the method: as §1

CP265 = test system: CP265
Summary of the method: as §1

CP286 = test system: CP286
Summary of the method: as §1

CP297 = test system: CP297
Summary of the method: as §1

CP315 = test system: CP315
Summary of the method: as §1

CP329 = test system: CP329
Summary of the method: as §1

DIV14 = test system: DIV14
Summary of the method: as §1

DIV17 = test system: DIV17
Summary of the method: as §1

FAB9 = test system: FAB9
Summary of the method: as §1

HB3 = test system: HB3
Summary of the method: as §1

PAD = test system: PAD
Summary of the method: as §1

PC15 = test system: PC15
Summary of the method: as §1

PC49 = test system: PC49
Summary of the method: as §1

TAB113 = test system: TAB113
Summary of the method: as §1

Measured: Potency

CC(=O)OC1CC2CCC1(C)C2(C)C (stereo not given)
inactive: all assays above
